{"source": "PubChem BioAssay AID687014", "about": "(The Scripps Research Institute Molecular Screening Center, 2013)", "note": "Screen size: about 370,000 compounds; about 6,800 (1.8%) were called active. What follows is part of a selection rich in actives, with near analogues and random picks from the rest. Values without a mark were called inactive.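 How the source made its calls: active means activation above a cutoff set at the mean of all screened compounds plus 3 SD (cut at about 10% in these data); inactive means the rest.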", "data": [{"test_system": "Nuclear hormone receptor DAF-12 (Heterodera glycines), GAL4 fusion", "test": "hgDAF-12 GAL4 fusion reporter activation – cell-based, luminescence, HEK293, UAS-luciferase, primary screen (AID 687014);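 further: 0% = DMSO wells and 100% = sodium butyrate wells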", "conditions": "HEK293 GAL4-hgDAF12 UAS-luciferase reporter, agonist luminescence; at 6.8 µM; hits give high values; normalized to butyrate control", "values": [{"molecule": "Cc1ccc(Nc2nc(-c3ccc(O)cc3O)cs2)nc1", "activation": "11% (active)"}, {"molecule": "O=C(CN1CCc2cc3c(cc2C1)OCCCO3)Nc1ccccc1", "activation": "-3.88%"}, {"molecule": "O=C(O)c1n[nH]nc1-c1ccccc1", "activation": "-0.69%"}, {"molecule": "COc1ccc(CCNC(=O)CSc2nc3c([nH]2)c(=O)n(C)c(=O)n3C)cc1", "activation": "0.07%"}, {"molecule": "Cc1ccc(NC(=O)Cc2cccc(F)c2)c(S(=O)(=O)N2CCOCC2)c1", "activation": "1.41%"}, {"molecule": "CCOC(=O)/C=C/c1ccccc1O", "activation": "2.77%"}, {"molecule": "CCS(=O)(=O)n1nc(-c2ccccc2)nc1SCc1ccccc1", "activation": "13.2% (active)"}, {"molecule": "CCOc1ccc(-c2nnc(-c3ccco3)o2)cc1", "activation": "13.6% (active)"}, {"molecule": "CCC(C)(C)NC(=O)C(c1ccc(O)cc1)N(C(=O)Cn1nnc2ccccc21)c1ccc(NC(C)=O)cc1", "note": "(configuration not stated)", "activation": "-2.76%"}, {"molecule": "O=C(COCc1cc(-c2ccc3c(c2)OCO3)on1)N1CCN(c2cccc(Cl)c2)CC1", "activation": "1.17%"}, {"molecule": "COC(=O)c1ccccc1SC1CC(=O)N(c2cccc(C)c2)C1=O", "note": "(configuration not stated)", "activation": "-0.2%"}, {"molecule": "CC(C)C(=O)Nc1cccc(NC(=O)c2ccc([N+](=O)[O-])cc2Cl)c1", "activation": "-0.06%"}, {"molecule": "O=C(COc1cccc(Cl)c1)NCc1ccccc1", "activation": "10.5% (active)"}, {"molecule": "Cc1cccc(CN2CCC(n3nccc3NC(=O)c3ccccc3C)CC2)n1", "activation": "-0.95%"}, {"molecule": "O=c1c2ccccc2nc2n1C(CSc1ccc(Cl)cc1)CN2", "note": "(configuration not stated)", "activation": "-1.24%"}, {"molecule": "COc1ccc(C(NC(=O)C2CCN(CCCc3ccccc3)CC2)c2cccs2)cc1", "note": "(configuration not stated)", "activation": "-0.24%"}, {"molecule": "Cc1c(Cl)cccc1NC(=S)NCC(O)c1ccccc1", "note": "(configuration not stated)", "activation": "0.77%"}, {"molecule": "O=C(N/N=C/c1ccc(O)c(O)c1)C1c2ccccc2Oc2ccccc21", "activation": "-0.99%"}, {"molecule": "O=Cc1cn(CCOc2ccc(F)cc2)c2ccccc12", "activation": "-2.45%"}, {"molecule": "CCCCCCCCN1C(=O)[C@@H](CC(=O)NCc2ccc(C)o2)C[C@@]2(C(=O)OC)C1=C[C@H](C(C)(C)C)O[C@@H]2C", "activation": "-0.08%"}, {"molecule": "COc1ccc(S(=O)(=O)N(C)C)cc1NC(=O)CSc1ncccn1", "activation": "1.65%"}, {"molecule": "CC(C)(C)c1ccc(S(=O)(=O)NCC2CCN(C(=O)C(=O)c3cc4ccccc4o3)CC2)cc1", "activation": "-2.12%"}, {"molecule": "CCOC(=O)c1c(NC(=S)Nc2ccccc2)sc2c1CCN(C)C2", "activation": "-0.1%"}, {"molecule": "Cc1ccc(NC(=O)c2cc3ccccc3o2)cc1", "activation": "15.2% (active)"}, {"molecule": "CCOC(=O)c1csc(NC(=O)C2CCCN(S(=O)(=O)c3ccc(Cl)s3)C2)n1", "note": "(configuration not stated)", "activation": "-0.73%"}, {"molecule": "Cc1cc(C)c(C#N)c(SCC(=O)Nc2ccccc2)n1", "activation": "11.8% (active)"}, {"molecule": "COc1cc(/C=N/O)ccc1OCc1ccc([N+](=O)[O-])cc1", "activation": "19.8% (active)"}, {"molecule": "c1coc(CCNc2ncnc3ccc(-c4ccc5c(c4)OCO5)cc23)c1", "activation": "-2.33%"}, {"molecule": "CNc1cncc(-c2ccc(NS(C)(=O)=O)cc2)n1", "activation": "20.8% (active)"}, {"molecule": "Nn1c(SCC(=O)Nc2ccc(S(N)(=O)=O)cc2)nnc1-c1n[nH]c2c1CCC2", "activation": "0.61%"}, {"molecule": "Cn1c(CC2Sc3ccccc3NC2=O)nnc1SCC(=O)c1ccc(Cl)cc1", "note": "(configuration not stated)", "activation": "2.7%"}, {"molecule": "O=C(CNC(=O)c1ccccc1F)c1ccc(Br)cc1", "activation": "11.4% (active)"}, {"molecule": "CN(CCO)c1ccc(/C=N/Nc2nncc3ccccc23)cc1", "activation": "10.7% (active)"}, {"molecule": "O=C1CC[C@@H]2CC3(C[C@@H]4CCN1[C@H]24)Nc1cc([N+](=O)[O-])ccc1NC3=NC1CCCCC1", "note": "(some centres not stated)", "activation": "0.54%"}, {"molecule": "COc1ccc(/C(N)=N/OC(=O)CCCc2ccccc2)cc1", "activation": "-0.4%"}, {"molecule": "CCOC(=O)[C@]12CCCCC/C=C\\1N(Cc1ccc(OC)cc1)C(=O)[C@H]2CC(=O)N1CCOCC1", "activation": "4.14%"}, {"molecule": "CC(C)CC(=O)N1CCC(O)(CS(=O)(=O)Cc2ccccc2)CC1", "activation": "-2.29%"}, {"molecule": "COC(=O)c1c(NC(C)=O)sc(C(=O)Nc2ccccc2OC)c1C", "activation": "-3.24%"}, {"molecule": "C#CCCN([C@H](C(=O)OC)C(C)C)S(=O)(=O)c1ccc(F)cc1Br", "activation": "2.22%"}, {"molecule": "C=CC[C@]12C[C@@]3(O[C@H](c4ccc(C(F)(F)F)cc4)N=C3C[C@H](c3ccc(OC)cc3)[C@H]1C)N(C1CCN(Cc3ccccc3)CC1)C2=O", "activation": "0.9%"}, {"molecule": "Cc1cccc(N2CCN(C(=O)c3cccc(N4C(=O)C5C6C=CC(C6)C5C4=O)c3)CC2)c1C", "note": "(configuration not stated)", "activation": "-1.08%"}, {"molecule": "O=C(COC(=O)c1cccc(Cl)c1)NC(=O)NCc1ccccc1", "activation": "0.55%"}, {"molecule": "O=C(Nc1cccc(Cl)c1Cl)c1ccccc1NC(=O)C1CC=CCC1C(=O)O", "note": "(configuration not stated)", "activation": "5.07%"}, {"molecule": "N#Cc1ccc(N2Cc3ccccc3/C2=N/C(=O)Nc2ccc(Cl)cc2)cc1", "activation": "2%"}, {"molecule": "Nc1[nH]c(C(=O)c2ccccc2)c(-c2ccncc2)c1C(=O)NCc1cccc2ccccc12", "activation": "-0.47%"}, {"molecule": "COc1cccc(C(O)Cc2nc3ccccc3n2C)c1OC", "note": "(configuration not stated)", "activation": "3.91%"}, {"molecule": "Cc1ccc(Oc2nc3ccccc3n3c(C)nnc23)cc1", "activation": "1.53%"}, {"molecule": "CC(NC(=O)c1ccco1)C(=O)Nc1nc(-c2ccccn2)cs1", "note": "(configuration not stated)", "activation": "1.66%"}, {"molecule": "CC(C)C[C@H](NC(=O)C1CC(=O)N(c2ccc3c(c2)OCCO3)C1)C(=O)NC1CCCC1", "note": "(some centres not stated)", "activation": "-2.12%"}, {"molecule": "O=S(=O)(Nc1ccccc1Cl)c1cccc2nsnc12", "activation": "-1.42%"}, {"molecule": "CN(CCNC(=O)c1cc2c(-c3ccccc3F)nn(C)c2s1)C1CCCCC1", "activation": "4.97%"}, {"molecule": "O=C(Nc1ncccc1O)c1ccc(S(=O)(=O)N2CCCC2)cc1", "activation": "26.2% (active)"}, {"molecule": "COc1cc(SC)ccc1C(=O)Nc1nc(C)cs1", "activation": "-15.3%"}, {"molecule": "CC(CNC(=O)c1ccc(Br)o1)NC(=O)c1ccc(Br)o1", "note": "(configuration not stated)", "activation": "-3.41%"}, {"molecule": "COCc1cc(C)nc(SCC(=O)Nc2cccc(C)c2)c1C#N", "activation": "0.86%"}, {"molecule": "O=C(NCCc1c[nH]c2ccccc12)OCc1cn(-c2c(F)cccc2F)nn1", "activation": "-0.77%"}, {"molecule": "Cn1c(NC(=O)c2ccccc2)nc2ccccc21", "activation": "15.2% (active)"}]}]}
